In PubChem BioAssay AID1159580 (chemical genetic matrix, 2015):
The whole screen tested about 5,500 compounds, of which about 2,000 (36%) were called active. Inconclusive results (about 18%) are left out. Rule as the data show it: active = normalized growth mostly below about 0.91 (no sharp cut-off); inconclusive = no clear call, values can overlap the other calls; inactive = mostly above about 0.92. This is one part of the list.

Assay: chemical genetic growth profiling, strain panel (AID 1159580);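 also: tested at 20 µM; growth read once vehicle control cultures reached saturation at 30 °C; 1 = growth at the plate median or of vehicle wells; lower values mean less growth of the strain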
Conditions: growth OD

Measured: normalized growth

C[C@]12CCC3c4ccc(O)cc4CCC3C1CCC2=O (stereo partly drawn)
inactive: S. cerevisiae deletion strains, locus YJR066W, strain TOR1, active compounds read low 0.953 | S. cerevisiae deletion strains, locus YJR075W, strain HOC1, active compounds read low 0.977 | S. cerevisiae deletion strains, locus YKL009W, strain mrt4, active compounds read low 0.905 | S. cerevisiae deletion strains, locus YKL068W, active compounds read low 1 | S. cerevisiae deletion strains, locus YKL085W, strain MDH1 (second series), active compounds read low 1.02 | S. cerevisiae deletion strains, locus YKL085W, strain MDH1, active compounds read low 1.02 | S. cerevisiae deletion strains, locus YKL160W, strain elf1, active compounds read low 0.994 | S. cerevisiae deletion strains, locus YKR026C, strain gcn3, active compounds read low 1.02 | S. cerevisiae deletion strains, locus YKR091W, strain srl3, active compounds read low 1.02 | S. cerevisiae deletion strains, locus YLL001W, strain dnm1, active compounds read low 1.05 | S. cerevisiae deletion strains, locus YLL026W, active compounds read low 0.999 | S. cerevisiae deletion strains, locus YLL041C, strain sdh2, active compounds read low 1.02 | S. cerevisiae deletion strains, locus YLR027C, strain aat2, active compounds read low 0.973 | S. cerevisiae deletion strains, locus YLR058C, strain SHM2, active compounds read low 0.97 | S. cerevisiae deletion strains, locus YLR102C, strain apc9, active compounds read low 1 | S. cerevisiae deletion strains, locus YLR113W, strain HOG1, active compounds read low 0.98 | S. cerevisiae deletion strains, locus YLR221C, strain rsa3, active compounds read low 1 | S. cerevisiae deletion strains, locus YLR258W, strain gsy2, active compounds read low 0.975 | S. cerevisiae deletion strains, locus YLR268W, strain sec22, active compounds read low 0.976 | S. cerevisiae deletion strains, locus YLR330W, strain CHS5, active compounds read low 1 | S. cerevisiae deletion strains, locus YLR342W, strain FKS1 (second series), active compounds read low 0.882 | S. cerevisiae deletion strains, locus YLR342W, strain FKS1, active compounds read low 1 | S. cerevisiae deletion strains, locus YLR357W, strain rsc2, active compounds read low 1.04 | S. cerevisiae deletion strains, locus YLR370C, strain arc18, active compounds read low 1.02 | S. cerevisiae deletion strains, locus YLR371W, strain rom2, active compounds read low 1.02 | S. cerevisiae deletion strains, locus YLR384C, strain iki3, active compounds read low 1.02 | S. cerevisiae deletion strains, locus YLR418C, strain cdc73, active compounds read low 0.985 | S. cerevisiae deletion strains, locus YML016C, strain PPZ1, active compounds read low 0.986 | S. cerevisiae deletion strains, locus YML032C, strain rad52, active compounds read low 0.924 | S. cerevisiae deletion strains, locus YML120C, strain ndi1, active compounds read low 1.03 | S. cerevisiae deletion strains, locus YML124C, strain tub3, active compounds read low 1.02 | S. cerevisiae deletion strains, locus YMR058W, strain fet3, active compounds read low 0.928 | S. cerevisiae deletion strains, locus YMR078C, strain ctf18, active compounds read low 0.987 | S. cerevisiae deletion strains, locus YMR125W, strain sto1, active compounds read low 1.06 | S. cerevisiae deletion strains, locus YMR129W, active compounds read low 1.02 | S. cerevisiae deletion strains, locus YMR205C, strain PFK2, active compounds read low 1.03 | S. cerevisiae deletion strains, locus YMR223W, strain ubp8, active compounds read low 0.987 | S. cerevisiae deletion strains, locus YMR231W, strain pep5, active compounds read low 0.993 | S. cerevisiae deletion strains, locus YMR307W, strain GAS1, active compounds read low 0.797 | S. cerevisiae deletion strains, locus YNL067W, strain RPL9B, active compounds read low 1 | S. cerevisiae deletion strains, locus YNL071W, strain lat1, active compounds read low 0.937 | S. cerevisiae deletion strains, locus YNL183C, strain NPR1, active compounds read low 0.936 | S. cerevisiae deletion strains, locus YNL209W, strain ssb2, active compounds read low 1.02 | S. cerevisiae deletion strains, locus YNL233W, strain BNI4, active compounds read low 0.976 | S. cerevisiae deletion strains, locus YNL248C, strain rpa49, active compounds read low 0.956 | S. cerevisiae deletion strains, locus YNL250W, strain rad50, active compounds read low 0.922 | S. cerevisiae deletion strains, locus YNL271C, strain bni1, active compounds read low 0.966 | S. cerevisiae deletion strains, locus YNL307C, strain MCK1, active compounds read low 0.96 | S. cerevisiae deletion strains, locus YNL322C, strain KRE1 (second series), active compounds read low 1.05 | S. cerevisiae deletion strains, locus YNL322C, strain KRE1, active compounds read low 1.01 | S. cerevisiae deletion strains, locus YNR049C, strain mso1, active compounds read low 1.03 | S. cerevisiae deletion strains, locus YNR052C, strain pop2, active compounds read low 0.917 | S. cerevisiae deletion strains, locus YOL006C, strain TOP1, active compounds read low 0.838 | S. cerevisiae deletion strains, locus YOL012C, strain htz1 1.42 | S. cerevisiae deletion strains, locus YOL147C, strain pex11, active compounds read low 1 | S. cerevisiae deletion strains, locus YOR001W, strain rrp6, active compounds read low 0.946 | S. cerevisiae deletion strains, locus YOR061W, strain CKA2, active compounds read low 0.969 | S. cerevisiae deletion strains, locus YOR069W, strain VPS5, active compounds read low 1 | S. cerevisiae deletion strains, locus YOR070C, strain gyp1, active compounds read low 0.997 | S. cerevisiae deletion strains, locus YOR080W, strain dia2, active compounds read low 1.02 | S. cerevisiae deletion strains, locus YOR083W, strain WHI5, active compounds read low 0.98 | S. cerevisiae deletion strains, locus YOR106W, strain vam3, active compounds read low 1.02 | S. cerevisiae deletion strains, locus YOR136W, strain idh2, active compounds read low 0.991 | S. cerevisiae deletion strains, locus YOR144C, strain elg1, active compounds read low 0.999 | S. cerevisiae deletion strains, locus YOR231W, strain MKK1, active compounds read low 0.969 | S. cerevisiae deletion strains, locus YOR265W, strain rbl2, active compounds read low 1 | S. cerevisiae deletion strains, locus YOR270C, strain vph1, active compounds read low 0.831 | S. cerevisiae deletion strains, locus YOR290C, strain snf2, active compounds read low 0.941 | S. cerevisiae deletion strains, locus YOR316C, strain cot1, active compounds read low 0.991 | S. cerevisiae deletion strains, locus YPL051W, strain arl3, active compounds read low 0.934 | S. cerevisiae deletion strains, locus YPL055C, strain LGE1, active compounds read low 0.863 | S. cerevisiae deletion strains, locus YPL078C, strain atp4, active compounds read low 0.954 | S. cerevisiae deletion strains, locus YPL106C, strain sse1, active compounds read low 1.03 | S. cerevisiae deletion strains, locus YPL240C, strain hsp82, active compounds read low 1.01 | S. cerevisiae deletion strains, locus YPL256C, strain CLN2, active compounds read low 1.02 | S. cerevisiae deletion strains, locus YPR119W, strain clb2, active compounds read low 1 | S. cerevisiae deletion strains, locus YPR141C, strain kar3, active compounds read low 1 | S. cerevisiae deletion strains, locus YPR163C, strain tif3, active compounds read low 0.927 | S. cerevisiae deletion strains, locus YPR167C, strain met16, active compounds read low 0.998 | S. cerevisiae deletion strains, strain wtn01, active compounds read low 0.967 | S. cerevisiae strains, strain wild type, active compounds read low 1
active: S. cerevisiae deletion strains, locus YKR001C, strain vps1, active compounds read low 0.854 | S. cerevisiae deletion strains, locus YLR039C, strain RIC1, active compounds read low 0.56 | S. cerevisiae deletion strains, locus YLR262C, strain YPT6 (second series), active compounds read low 0.609 | S. cerevisiae deletion strains, locus YLR262C, strain YPT6, active compounds read low 0.558 | S. cerevisiae deletion strains, locus YLR320W, strain mms22, active compounds read low 0.873 | S. cerevisiae deletion strains, locus YNL298W, strain CLA4, active compounds read low 0.902 | S. cerevisiae deletion strains, locus YOR184W, strain ser1, active compounds read low 0.714
